# ± gives the standard deviation of the averaged measurements.
# Tests used:
# [1] = tested on: DLD1; experiment: cell viability (CellTiter-Glo) relative to plate median (fraction of plate median); higher = more viable cells; details: 5 µM; treatment time 24 h; reporter: 7TFP
# In short: (§1)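 Colorectal cancer cell lines stably carrying lentiviral TCF/Wnt firefly luciferase reporters (7TFP or TCF4/Wnt) were plated in 384-well plates and, 24 h later, given library compounds at a final 5 µM for 24 h. Firefly luciferase or CellTiterGlo luminescence was read on parallel plates with a Tecan F500 reader. Each well's signal was normalised to the plate median in webcellHTS2 (additive, without log transformation). Values are the mean of two independent replicates.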
# [2] = tested on: HCT116; experiment: as above; details: 5 µM; treatment time 24 h; reporter: TCF4/Wnt
# In short: as §1
# [3] = tested on: SW480; experiment: as above; details: 5 µM; treatment time 24 h; reporter: 7TFP
# In short: as §1
# [4] = tested on: DLD1; experiment: TCF/Wnt firefly luciferase reporter signal relative to plate median (fraction of plate median); higher = higher Wnt reporter signal; details: 5 µM; treatment time 24 h; reporter: 7TFP
# In short: as §1
# [5] = tested on: SW480; experiment: as above; details: 5 µM; treatment time 24 h; reporter: 7TFP
# In short: as §1
Structure (SMILES),cell viability [1],cell viability [2],cell viability [3],TCF/Wnt firefly luciferase reporter signal [4],TCF/Wnt firefly luciferase reporter signal [5]
Cc1ccc(/C(=C\CN2CCCC2)c2ccccn2)cc1,0.984 ± 0.037,0.968 ± 0.088,0.945 ± 0.048,0.886 ± 0.064,0.956 ± 0.091
O=C1c2ccccc2C(=O)c2c(O)c(O)cc(O)c21,1.02 ± 0.052,0.96 ± 0.14,1.09 ± 0.092,1.17 ± 0.028,0.873 ± 0.044
Cc1ccc(C(=O)Nc2ccc(S(=O)(=O)O)c3cc(S(=O)(=O)O)cc(S(=O)(=O)O)c23)cc1NC(=O)c1cccc(NC(=O)Nc2cccc(C(=O)Nc3cc(C(=O)Nc4ccc(S(=O)(=O)O)c5cc(S(=O)(=O)O)cc(S(=O)(=O)O)c45)ccc3C)c2)c1,1.02 ± 0.068,0.929 ± 0.13,1.04 ± 0.035,0.936 ± 0.018,0.954 ± 0.11
CC(C)c1c(O)c(-c2cc3c(c(C(C)C)c2O)CCC2C(C)(C)CCC[C@]32C)cc2c1CCC1C(C)(C)CCC[C@]21C (stereo not given in full),1.02 ± 0.083,1.07 ± 0.1,1.02 ± 0.035,1.26 ± 0.26,1.09 ± 0.014
COc1ccc2[nH]cc(CCNC(C)=O)c2c1,0.961 ± 0.0071,1.11 ± 0.05,0.974 ± 0.052,0.967 ± 0.046,0.983 ± 0.095
N[C@@H](CCC(=O)N[C@@H](CS)C(=O)NCC(=O)O)C(=O)O,1.03 ± 0.042,1.06 ± 0.11,1.02,1.03,1.13 ± 0.13
O=C(CCBr)N1CCN(C(=O)CCBr)CC1,1.07 ± 0.042,1.035 ± 0.0071,1.025 ± 0.0071,1.03 ± 0.12,1.01 ± 0.019
NCCc1c[nH]cn1,1.06 ± 0.028,1.02 ± 0.021,1.04 ± 0.062,1.12,1.06 ± 0.014
Nc1cc(C(Cl)=C(Cl)Cl)c(S(N)(=O)=O)cc1S(N)(=O)=O,0.9995 ± 0.00071,1.125 ± 0.0071,1.03 ± 0.014,1.17 ± 0.11,1.1 ± 0.078
COc1cc(OC)c2c(c1Cl)O[C@@]1(C(=O)CC(=O)C[C@H]1C)C2=O,1.02 ± 0.014,0.983 ± 0.14,1.005 ± 0.0071,1.13 ± 0.057,1.02 ± 0.028
O=C1NCC2(CCN(CCc3ccccc3)CC2)O1,0.8925 ± 0.0021,1.06 ± 0.078,0.963 ± 0.018,1.05 ± 0.095,1.01 ± 0.062
Cc1coc2c1C(=O)C(=O)c1c-2ccc2c1CCCC2(C)C,1.03 ± 0.043,0.999 ± 0.016,1.05 ± 0.028,0.785 ± 0.064,0.994 ± 0.14
CCOC(=O)[C@H](CCc1ccccc1)N[C@@H](C)C(=O)N1Cc2ccccc2C[C@H]1C(=O)O,0.99 ± 0.057,0.895 ± 0.071,0.952 ± 0.066,0.958 ± 0.0085,0.876 ± 0.0057
CCCCCCCCCCCCCCCCCCCCCCO,1.04 ± 0.076,0.941 ± 0.065,0.97 ± 0.036,0.869 ± 0.032,0.927 ± 0.066
O=c1cc(-c2ccccc2O)oc2cc(O)ccc12,1.01 ± 0.069,1.02 ± 0.094,0.976 ± 0.025,1.17 ± 0.042,1.23 ± 0.085
CC1=CC2C(CC1=O)C(C)=CCC2C(C)C (stereo not given),0.983 ± 0.095,0.971 ± 0.084,1 ± 0.012,0.987 ± 0.1,0.945 ± 0.19
CCc1cc(C(N)=S)ccn1,0.964 ± 0.035,1.02 ± 0.028,0.987 ± 0.0071,1.07 ± 0.078,1.09 ± 0.028
Cc1cc(NS(=O)(=O)c2ccc(N)cc2)no1,1.035 ± 0.0071,1.15 ± 0.035,1.01,1.09 ± 0.11,0.988 ± 0.032
O=C(O)CCCC[C@@H]1SC[C@@H]2NC(=O)N[C@@H]21,1.03 ± 0.063,0.954 ± 0.04,0.948 ± 0.0042,0.982 ± 0.022,0.963 ± 0.0042
CCOC(=O)[C@H](CCc1ccccc1)N[C@H]1CCc2ccccc2N(CC(=O)O)C1=O,0.871 ± 0.1,0.899 ± 0.068,1.02 ± 0.067,1.045 ± 0.0071,1.01
COC(=O)CCCOc1ccc(Cl)cc1Cl,0.984 ± 0.093,1.02 ± 0.11,0.965 ± 0.05,1.1 ± 0.099,0.9 ± 0.23
O=C(Cc1cccs1)N[C@@H]1C(=O)N2C(C(=O)[O-])=C(C[n+]3ccccc3)CS[C@H]12,0.979 ± 0.073,0.944 ± 0.057,1.01,0.9975 ± 0.0035,0.889 ± 0.0057
Cc1cc(C)nc(NS(=O)(=O)c2ccc(N)cc2)n1,1.07 ± 0.11,0.975 ± 0.078,1.03 ± 0.047,1.025 ± 0.0071,1.08 ± 0.05
Cn1c(=O)c2c(ncn2C)n(C)c1=O,0.899 ± 0.05,0.953 ± 0.081,0.952 ± 0.0014,0.981 ± 0.11,1.01 ± 0.04
COc1c2ccoc2c(OC)c2oc(=O)ccc12,0.95 ± 0.0099,0.966 ± 0.16,1.07 ± 0.028,0.982 ± 0.11,0.927 ± 0.017
O=C1C=CC(=C(c2ccc(O)cc2)c2ccc(O)cc2)C=C1,0.99 ± 0.057,0.944 ± 0.018,1.01 ± 0.035,0.851 ± 0.038,0.93 ± 0.099
CCCCCC1C(=O)CCC1CC(=O)OC (stereo not given),0.99 ± 0.057,1.03 ± 0.084,1.025 ± 0.0071,1.08 ± 0.05,1.03 ± 0.066
NCCS(=O)(=O)O,1.04 ± 0.021,1.01 ± 0.061,0.978 ± 0.02,0.9735 ± 0.00071,1 ± 0.037
COc1ccc2c(c1)OCc1c-2oc2cc(OC)ccc12,1.05 ± 0.085,1.01 ± 0.021,1 ± 0.051,1.09 ± 0.064,1.035 ± 0.0071
NC(=O)CC[C@H](N)C(=O)O,1.02 ± 0.014,0.923 ± 0.11,1.02 ± 0.069,1.02 ± 0.14,1.07 ± 0.064
